This is an account of results in PubChem BioAssay (Tox21).

Each structure is given as a SMILES string. Values joined by “and” are separate entries in the source; they are usually repeats but may differ in a detail not shown here. Equal entries are not always repeated. More than one record can exist for a structure, and the calls need not agree. Active and inactive are the calls of the source. Unless noted, calls come from the whole dose curve; as a rule, active = well fitted curve in the direction sought with a large enough effect in the repeat runs; inconclusive = weak or mixed curves; inactive = no such curve, though single readings can be large; an effect the other way counts as inactive or inconclusive.

Assay [1] in a line: qHTS assay to identify small molecule antagonists of the glucocorticoid receptor (GR) signaling pathway - cell viability counter screen (AID 720693). Note: nearly all actives have a fitted effect of over 55% in size.
Assay [2] in a line: qHTS assay for identifying genotoxic compounds that show differential cytotoxicity against isogenic chicken DT40 cell lines with known DNA damage response pathways - wild type cell line (AID 743012). Note: nearly all actives have a fitted effect of over 60% in size. Note: potency is the fitted concentration of half-maximal effect. An outline of the steps:
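Cytotoxicity in repair-proficient parental chicken DT40 cells serves as the comparator for Rad54/Ku70- and Rev3-deficient lines. Cells were exposed to compounds for 40 h at 37 C/5% CO2, and ATP-based luminescence (CellTiter-Glo) measured viability.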
(In general: qHTS replaces the single test concentration by a dilution series.)

Assay [3] can be described thus: qHTS assay for identifying genotoxic compounds that show differential cytotoxicity against isogenic chicken DT40 cell lines with known DNA damage response pathways - Rev3 mutant cell line (AID 743014). Note: nearly all actives have a fitted effect of over 55% in size. Note: potency is the fitted concentration of half-maximal effect.
A short description of assay [4]: qHTS assay for identifying genotoxic compounds that show differential cytotoxicity against isogenic chicken DT40 cell lines with known DNA damage response pathways - Rad54/Ku70 mutant cell line (AID 743015). Note: nearly all actives have a fitted effect of over 60% in size. Note: potency is the fitted concentration of half-maximal effect.
Assay [5] can be described thus: qHTS assay to identify small molecule antagonists of the androgen receptor (AR) signaling pathway - cell viability counter screen (AID 743033; note: nearly all actives have a fitted effect of over 45% in size).
A short description of assay [6]: qHTS assay to identify small molecule antagonists of the androgen receptor (AR) signaling pathway using the MDA cell line - cell viability counter screen (AID 743041; note: nearly all actives have a fitted effect of over 45% in size). In outline: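 In this qHTS counter assay, fluorescence intensity after CellTiter-Fluor addition indicated viability of MDA-kb2 AR-luc cells given compounds and R1881 for 16 h at 37C.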
Assay [7] is described as follows: qHTS assay to identify small molecule antagonists of the thyroid receptor (TR) signaling pathway - cell viability counter screen (AID 743064). Note: nearly all actives have a fitted effect of over 50% in size. Note: potency is the fitted concentration of half-maximal effect. In outline: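 GH3.TRE-Luc rat pituitary cells dosed after 4 hr plating, co-stimulated with T3 at 1 nM final, incubated 23.5 h at 37 C. Viability measured in the same wells by CellTiter-Fluor fluorescence after 30 min further at 37 C.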

Assay [8] can be described thus: qHTS assay to identify small molecule antagonists of the thyroid receptor (TR) signaling pathway (AID 743065). Note: nearly all actives have a fitted effect of over 55% in size. Note: potency is the fitted concentration of half-maximal effect. An outline of the steps:
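GH3.TRE-Luc rat pituitary cells carrying two TR response elements driving luciferase were plated for 4 h, given compound plus 1 nM T3 (final), and incubated 23.5 h at 37 C. ONE-Glo luminescence measured reporter inhibition; CellTiter-Fluor fluorescence tracked cytotoxicity.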

Assay [9] deals with thyroid hormone receptor (rat, GH3 cells). As to the kind of experiment: qHTS assay to identify small molecule agonists of the thyroid receptor (TR) signaling pathway (AID 743066; calls by dose curve).
In assay [10] the target is Estrogen receptor (Homo sapiens) (UniProt P03372). The experiment in a line: qHTS assay to identify small molecule antagonists of the estrogen receptor alpha (ER-alpha) signaling pathway (AID 743069; active = well fitted curve in the direction sought with a large enough effect in the signal ratio in the repeat runs, not every such curve was filed as active; inconclusive = weak or mixed curves, or effect the other way; inactive = no such curve, though single readings can be large or run the other way; the % refers to the signal ratio; note: potency is the fitted concentration of half-maximal effect). In outline: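 A 17beta-estradiol challenge was applied right after compound transfer to ER-alpha-UAS-bla HEK293 cells previously kept in charcoal-stripped serum. Plates stood 18 hr at 37C and 5% CO2; fluorescence was read following 2 hr FRET substrate loading at room temperature.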

Assay [11] in a line: qHTS assay to identify small molecule antagonists of the estrogen receptor alpha (ER-alpha) signaling pathway - cell viability counter screen (AID 743074; calls by dose curve;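 note: HEK293 cells carrying ER-alpha-UAS-bla reporter stimulated with 17beta-estradiol; nearly all actives have a fitted effect of over 45% in size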).
The target of assay [12] is Estrogen receptor (Homo sapiens) (UniProt P03372). The experiment in a line: qHTS assay to identify small molecule agonists of the estrogen receptor alpha (ER-alpha) signaling pathway (AID 743075; calls by dose curve;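 note: HEK293 GripTite cells with ER-alpha and UAS-driven beta-lactamase reporter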).
For assay [13] the target is unchanged. As to the kind of experiment: qHTS assay to identify small molecule agonists of the estrogen receptor alpha (ER-alpha) signaling pathway using the BG1 cell line (AID 743079). Note: nearly all actives have a fitted effect of over 20% in size.
Assay [14] in a line: qHTS assay to identify small molecule antagonists of the estrogen receptor alpha (ER-alpha) signaling pathway using the BG1 cell line (AID 743080; calls by dose curve;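 note: BG1 cells stimulated with 17beta-estradiol alongside compound; series mostly up to about 70 µM; nearly all actives have a fitted effect of over 25% in size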). An outline of the steps: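 Readout is ONE-Glo luminescence, taken 30 min at room temperature after reagent addition, preceded by a CellTiter-Fluor viability read; BG1-Luc-4E2 cells had received compound and 17beta-estradiol for 21.5 h at 37 C.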

Assay [15] can be described thus: qHTS assay to identify small molecule antagonists of the estrogen receptor alpha (ER-alpha) signaling pathway using the BG1 cell line - cell viability counter screen (AID 743081).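 Note: compound given together with 17beta-estradiol as the ER stimulus; series mostly up to about 70 µM; nearly all actives have a fitted effect of over 45% in size.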
For another assay, the target named is Aromatase (Homo sapiens) (UniProt P11511). The experiment in a line: qHTS assay to identify aromatase inhibitors (AID 743083). Note: nearly all actives have a fitted effect of over 55% in size. Note: potency is the fitted concentration of half-maximal effect.
In assay [16] the target is Androgen receptor (Homo sapiens) (UniProt P10275). As to the kind of experiment: qHTS assay to identify small molecule agonists of the androgen receptor (AR) signaling pathway (AID 743036; active = well fitted activation curve with a large enough effect in the signal ratio in the repeat runs, with a control signal flat, not every such curve was filed as active; inconclusive = weak or mixed curves, or effect the other way; inactive = no such curve, though single readings can be large or run the other way; the % refers to the signal ratio). In outline:
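AR-UAS-bla HEK293 cells, plated 4 h before dosing, were treated with compound for 16 h at 37C. beta-Lactamase reporter read after 2 h with LiveBLAzer B/G FRET substrate at room temperature.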

Assay [17] shares this target. As to the kind of experiment: qHTS assay to identify small molecule agonists of the androgen receptor (AR) signaling pathway using the MDA cell line (AID 743040; note: nearly all actives have a fitted effect of over 20% in size). In outline:
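Cell-based luciferase reporter: MDA-kb2, MMTV promoter (AR + GR response elements). 16 h compound exposure at 37C; ONE-Glo, 30 min RT, luminescence.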

Assay [18] shares this target. As to the kind of experiment: qHTS assay to identify small molecule antagonists of the androgen receptor (AR) signaling pathway (AID 743035; active = well fitted inhibition curve with a large enough effect in the signal ratio in the repeat runs, not every such curve was filed as active; inconclusive = weak or mixed curves, or effect the other way; inactive = no such curve, though single readings can be large or run the other way; the % refers to the signal ratio). In outline:
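Steps: seed AR-UAS-bla GripTite HEK293 cells, incubate 4 h at 37C; pin in test compound, then add agonist R1881; incubate 16 h at 37C; add LiveBLAzer B/G FRET substrate, 2 h at room temperature; read fluorescence.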

The target is the same in assay [19]. As to the kind of experiment: qHTS assay to identify small molecule antagonists of the androgen receptor (AR) signaling pathway using the MDA cell line (AID 743042; note: nearly all actives have a fitted effect of over 55% in size). An outline of the steps: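 MDA-kb2 cells (human breast carcinoma, stably carrying an MMTV-luciferase reporter responsive to AR and GR) were plated at 3,000 cells/well and preincubated 5 hr at 37C, then given compound plus R1881 agonist for 16 h. ONE-Glo luminescence was read.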

Chain of Aromatase (Homo sapiens) (P11511 whole entry, looked up): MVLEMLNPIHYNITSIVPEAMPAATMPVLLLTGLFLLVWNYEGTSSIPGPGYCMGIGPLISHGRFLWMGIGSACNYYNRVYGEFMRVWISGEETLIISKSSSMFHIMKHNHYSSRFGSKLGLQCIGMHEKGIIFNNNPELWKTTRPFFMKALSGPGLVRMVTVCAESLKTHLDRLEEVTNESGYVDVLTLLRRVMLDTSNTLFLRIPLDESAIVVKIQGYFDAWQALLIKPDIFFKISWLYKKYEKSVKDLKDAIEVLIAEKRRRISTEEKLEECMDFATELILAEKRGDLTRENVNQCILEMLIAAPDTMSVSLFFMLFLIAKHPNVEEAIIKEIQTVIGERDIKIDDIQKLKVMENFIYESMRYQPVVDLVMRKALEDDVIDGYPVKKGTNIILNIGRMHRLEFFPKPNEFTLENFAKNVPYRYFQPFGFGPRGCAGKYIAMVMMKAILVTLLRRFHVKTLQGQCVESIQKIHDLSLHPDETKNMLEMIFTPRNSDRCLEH
Chain of Androgen receptor (Homo sapiens) (P10275 whole entry, looked up): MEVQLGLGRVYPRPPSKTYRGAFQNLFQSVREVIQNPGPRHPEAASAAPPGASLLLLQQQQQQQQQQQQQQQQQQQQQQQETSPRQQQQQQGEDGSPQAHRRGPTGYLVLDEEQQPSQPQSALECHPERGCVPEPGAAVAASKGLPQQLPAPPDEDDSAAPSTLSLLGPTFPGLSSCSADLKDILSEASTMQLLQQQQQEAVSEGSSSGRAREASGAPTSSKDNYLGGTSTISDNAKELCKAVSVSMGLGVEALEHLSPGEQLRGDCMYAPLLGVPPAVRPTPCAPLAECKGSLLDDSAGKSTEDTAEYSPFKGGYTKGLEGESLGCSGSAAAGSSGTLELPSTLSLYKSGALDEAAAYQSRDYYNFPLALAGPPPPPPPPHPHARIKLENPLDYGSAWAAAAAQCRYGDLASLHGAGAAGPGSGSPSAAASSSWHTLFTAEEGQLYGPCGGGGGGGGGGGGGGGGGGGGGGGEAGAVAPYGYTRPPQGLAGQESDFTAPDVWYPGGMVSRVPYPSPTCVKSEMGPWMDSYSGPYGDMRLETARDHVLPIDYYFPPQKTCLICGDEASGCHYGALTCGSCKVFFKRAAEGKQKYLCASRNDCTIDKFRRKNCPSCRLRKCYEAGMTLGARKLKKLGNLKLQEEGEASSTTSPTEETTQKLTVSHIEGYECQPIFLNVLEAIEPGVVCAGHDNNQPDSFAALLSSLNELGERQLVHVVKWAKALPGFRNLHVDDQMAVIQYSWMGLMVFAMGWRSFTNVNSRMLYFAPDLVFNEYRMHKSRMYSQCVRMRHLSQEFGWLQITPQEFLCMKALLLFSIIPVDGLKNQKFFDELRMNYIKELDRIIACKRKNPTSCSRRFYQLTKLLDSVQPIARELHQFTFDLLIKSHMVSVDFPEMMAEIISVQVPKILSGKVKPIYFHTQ
Chain of Estrogen receptor (Homo sapiens) (P03372 whole entry, looked up): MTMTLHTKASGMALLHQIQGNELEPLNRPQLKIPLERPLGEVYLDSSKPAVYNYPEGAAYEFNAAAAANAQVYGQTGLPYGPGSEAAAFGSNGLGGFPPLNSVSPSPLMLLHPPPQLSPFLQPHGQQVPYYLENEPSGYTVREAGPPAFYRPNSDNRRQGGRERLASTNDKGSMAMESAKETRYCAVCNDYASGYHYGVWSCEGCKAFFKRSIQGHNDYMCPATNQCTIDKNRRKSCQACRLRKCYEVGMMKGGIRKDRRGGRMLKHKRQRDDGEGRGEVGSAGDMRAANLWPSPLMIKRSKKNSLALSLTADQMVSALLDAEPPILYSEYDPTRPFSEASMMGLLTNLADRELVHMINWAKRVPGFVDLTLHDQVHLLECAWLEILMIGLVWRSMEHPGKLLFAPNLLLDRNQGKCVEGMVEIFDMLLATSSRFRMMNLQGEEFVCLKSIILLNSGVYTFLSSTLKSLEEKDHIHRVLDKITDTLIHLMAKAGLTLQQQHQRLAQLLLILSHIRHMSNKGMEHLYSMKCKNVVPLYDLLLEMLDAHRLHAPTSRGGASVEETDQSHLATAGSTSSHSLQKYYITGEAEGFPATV

As to `CC(=O)C(C)(C)C`, the Potency entry in assay [1], in assay [5], in [6], in assay [7], in assay [8] and in [9] was “inactive” in each case. For the same compound, the Potency result in assay [10], in assay [11], in assay [12], in assay [13], in [14] and in assay [15] was “inactive” in each case. Besides, in the assay with Aromatase (Homo sapiens), the Potency entry is “inactive”. Moreover, the Potency is 45 µM (active) in [2], 3.18 µM (active) in [3] and 4.01 µM (active) in [4].
As to `COCC(C)N(C(=O)CCl)c1c(C)csc1C` (centres undefined), the Potency entry in assay [1], in assay [5], in [6], in assay [7], in [8] and in assay [9] was “inactive” throughout. Moreover, the Potency entry in [11], in assay [12], in assay [13], in assay [14] and in assay [15] was “inactive” each time. The Potency entry was “inactive and 17.2 µM (active)” in assay [2]; “inactive and 15.4 µM (active)” in assay [3]; “inactive and 17.2 µM (active)” in assay [4]; “inactive and 30.9 µM [inconclusive] (active)” in [10]; “inactive and 34.4 µM (active)” in the assay with Aromatase (Homo sapiens).
Consider `CCCCCCCCCCOC(=O)c1ccccc1C(=O)OCCCCCCCCCC`, for which the Potency entry in assay [1], in assay [2], in [3], in assay [4], in assay [5] and in assay [17] was “inactive” in each case. Further, the Potency entry in assay [6], in assay [7], in assay [11], in assay [12], in assay [13] and in assay [14] was “inactive” in each case. Also, the Potency result (in [15]; with Aromatase (Homo sapiens)) was “inactive” in each case. The compound was classed as inactive in assay [16].
For the compound `Brc1ccccc1`, the Potency result in assay [1], in assay [2], in [3], in assay [4], in assay [5] and in assay [18] was “inactive” throughout. The Potency entry in assay [17], in [6], in [19], in [7], in assay [8] and in assay [9] was “inactive” each time. Also, the Potency result in assay [10], in [11], in assay [12], in [13], in [14] and in [15] was “inactive” each time. Besides, the Potency result with Aromatase (Homo sapiens) is “inactive”. In addition, the outcome in assay [16] was inactive.
For the compound `CCCCN(N=O)C(=N)N[N+](=O)[O-]`, the Potency entry in [1], in [5], in assay [18], in assay [17], in assay [6] and in assay [9] was “inactive” each time. Moreover, the Potency result in [11] and in assay [15] was “inactive” each time. In addition, the Potency is 17.6 µM (active) in assay [2]; 1.57 µM (active) in [3]; 2.79 µM (active) in assay [4]; 62.4 µM (active) in assay [7]; 49.6 µM (active) in assay [8]. The compound was classed as inactive in [16].
For `CCOc1ccc(C(C)(C)COCc2cccc(Oc3ccccc3)c2)cc1`, the Potency entry in [1], in assay [2], in assay [3], in [4], in [5] and in assay [6] was “inactive” in each case. The Potency result in [7], in assay [8], in [9], in assay [10], in assay [11] and in assay [12] was “inactive” throughout. For the same compound, the Potency entry (in assay [13]; in [14]; in assay [15]; in the assay with Aromatase (Homo sapiens)) was “inactive” throughout.
In the case of `CCCCCCC#N`, the Potency result in assay [1], in assay [2], in assay [3], in [4], in assay [5] and in assay [6] was “inactive” each time. The Potency entry in assay [7], in assay [8], in assay [9], in assay [10], in [11] and in [12] was “inactive” each time. For the same compound, the Potency entry (in assay [13]; in [14]; in [15]; with Aromatase (Homo sapiens)) was “inactive” in each case.
Take `C=C(C#N)CCC#N`: the Potency entry in assay [1], in assay [2], in [3], in assay [4], in [5] and in [6] was “inactive” throughout. Further, the Potency entry in assay [7], in assay [8], in assay [9], in assay [10], in assay [11] and in [12] was “inactive” in each case. Besides, the Potency result (in assay [13]; in assay [14]; in [15]; with Aromatase (Homo sapiens)) was “inactive” each time.
